Source: PubChem BioAssay
HT1080-NT tox – kills 2HG-producing HT-1080-NT fibrosarcoma cells; Potency, µM (series often up to 46.1 µM), actives largely listed as cytotoxic; HT-1080-NT fibrosarcoma viability, CellTiter-Glo ATP luminescence, 48 h; 360,000 compounds, 1.6% hits;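 further: NT is the 2HG producing partner of a matched IDH1 knockdown line; nearly all actives have a fitted effect of over 55% in size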
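A 48-hour cytotoxicity screen used HT-1080-NT cells plated 2 hours before compound delivery. ATP-based CellTiter-Glo luminescence measured viability, normalized to DMSO and no-cell controls.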
IL1B secr inh – blocks inflammasome-driven IL-1 beta release; THP-1 LPS/ATP IL-1B secretion, AlphaLISA, 16 h; active compounds read low; activity change, % at 57.5 µM; 360,000 compounds, 4.7% hits; AID 743279; in the data active means activity change below about -50%; inconclusive means mostly about -30% to -49%
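Secreted IL-1B measured by AlphaLISA bead assay after 16 h compound exposure of THP-1 cells; compounds (final up to 57.5 uM) added 1 h before LPS (250 ng/mL) and ATP (1.25 mM) stimulation; lower signal means less secretion.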
HT1080 IDH1KD tx – kills HT-1080 cells with IDH1 knockdown | HT-1080 IDH1 knockdown viability, ATP luminescence, 48 h | 360,000 compounds, 2% hits | Potency, µM (doses to about 46.1 µM), hits mostly cytotoxic
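Using the IDH1-knockdown HT-1080 line run in the same batch and compound series as the NT line, viability after 48 h at 37 °C was determined by CellTiter-Glo luminescence and expressed as % activity.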
TDP1 cell CPT – DT40-hTDP1 cell growth loss with CPT. chicken DT40 Tdp1-/-;hTDP1 cells + 20 nM CPT, ATP luminescence, 48 h. Potency, µM (top dose mostly 46.2 µM), most hits filed as inhibitors. 420,000 compounds, 12% hits; further: nearly all actives have a fitted effect of over 55% in size
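Chicken DT40 Tdp1-/- cells stably complemented with human TDP1 were seeded at 400 cells/well in medium containing 20 nM camptothecin, exposed to pin-transferred compounds, and grown at 37 °C for at least 48 hr. Viability was read as ATP luminescence.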
TDP1 cell noCPT – qHTS for Inhibitors of human tyrosyl-DNA phosphodiesterase 1 (TDP1): qHTS in cells in absence of CPT; Potency, µM (top dose mostly 46.2 µM), most hits filed as inhibitors; DT40 Tdp1-/- hTDP1 cells, no CPT, ATP luminescence, 48 h; 420,000 compounds, 15% hits; further: nearly all actives have a fitted effect of over 55% in size
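Camptothecin absent (DMSO only). Human TDP1-complemented DT40 knockout cells, 400 cells/well, 37 °C for minimum 48 hr; ATP measured via CellTiter-Glo, 30 min dark incubation, luminescence.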
Numbers stand for hits; – = inactive; ? = inconclusive; · = no result given; [ ] = another dose, or the depositor's remark. The list is not random: actives were taken first. Their share in the collection is about 19%. Unless noted, the call rests on the fitted dose curve; in most records, active means well fitted curve in the direction sought with a large enough effect; inconclusive means small, poorly fitted or top-dose-only effect, or another doubt; inactive means no such curve, though single readings can be large; an effect the other way counts as inactive or inconclusive.

SMILES	HT1080-NT tox	IL1B secr inh	HT1080 IDH1KD tx	TDP1 cell CPT	TDP1 cell noCPT
CCCCN1CC(c2nc3ccccc3n2CCCCOc2ccc(C)c(C)c2)CC1=O (stereo unspecified)	·	·	·	10µM	7.3µM
Cc1ccc(NC(=O)CN(C)C(=O)COc2ccc(Br)cc2)cc1	–	–	–	–	–
CCOc1ccc(NC(=O)c2cccc(NC(C)=O)c2)cc1S(=O)(=O)N1CCCC1	–	–	–	?	?
COc1ccc(-n2cc(-c3ccccc3)[nH]c2=S)c(OC)c1	?	?	?	7.3µM	5.8µM
O=C(N/N=C/c1ccccc1O)C(=O)Nc1ccccn1	–	–	?	13µM	14.6µM
c1coc(CNc2nc(N3CCCCC3)nc3ccccc23)c1	?	-57.8	?	25.9µM	18.4µM
CC(C(=O)N1CCCCC1)N(C)CC(=O)Nc1ccc(Cl)cc1 (stereo unspecified)	–	–	–	?	16µM
CN1CCCC1CCNS(=O)(=O)c1ccc(Br)cc1 (stereo unspecified)	?	–	?	?	9.2µM
O=C(Nc1nc(-c2ccc(Cl)cc2)cs1)C1CCCO1 (stereo unspecified)	–	-69	–	?	23µM
Cc1ccc(C(=O)N2CCN(C)CC2)cc1S(=O)(=O)N1CCCCCC1	–	–	–	–	–
COc1ccc(CCNC(=O)c2ccc3nc(-c4ccco4)c(-c4ccco4)nc3c2)cc1OC	?	-53	?	21µM	21µM
Cc1c(C(=O)N/N=C/c2ccc(O)c(Br)c2)sc(N)c1C#N	–	-96	?	?	?
Cc1ccc(C)c(N2CCN(C(=O)C3CCN(S(=O)(=O)c4ccc5[nH]c(=O)oc5c4)CC3)CC2)c1	·	·	·	23µM	26µM
COc1cc(CNc2ncc(-c3ccc(Br)cc3)n2C)cc(OC)c1OC	–	–	–	10µM	?
COc1cccc(/C=C/C(=O)c2ccc3c(c2)OCCO3)c1OC	?	-99	?	4.1µM	?
CN(C)C(=O)COC(=O)c1ccccc1Nc1ccc(SC(F)F)cc1	–	–	?	?	?
CC(=O)c1cccc(-c2ccnc3c2CC(C(=O)NCc2ccccc2)O3)c1 (stereo unspecified)	?	–	?	0.731µM	0.651µM
O=C(NC1CC1)c1ccc(CN(c2ccccc2)S(=O)(=O)c2ccccc2)cc1	–	–	–	–	–
NC(c1csc(Nc2cc(NCc3ccco3)ncn2)n1)c1ccccc1Cl (stereo unspecified)	?	-79	–	21µM	15µM
CCN1CCN(CCCNC(=O)c2cnn(-c3ccccc3)c2C2CCN(C(=O)OC(C)(C)C)CC2)CC1	·	·	·	–	–
CCCn1c(N)c(C(=O)CSc2nc3ccccc3s2)c(=O)[nH]c1=O	–	–	?	20.6µM	16.4µM
CCn1c(=O)c(-c2ccccc2)c(O)c2ccccc21	–	–	–	–	–
CNS(=O)(=O)c1cccc(C(=O)NCC(c2ccco2)N(C)C)c1 (stereo unspecified)	–	–	–	–	–
COc1ccccc1C(=O)N1CCN(c2nc3cc(C)c(C)cc3cc2C#N)CC1	?	-67	?	18µM	16µM
N#CC(c1ccccc1)c1ccc(C(=O)c2ccc(F)cc2)cc1 (stereo unspecified)	–	–	–	–	23µM
SMILES	HT1080-NT tox	IL1B secr inh	HT1080 IDH1KD tx	TDP1 cell CPT	TDP1 cell noCPT
Cc1ccc(S(=O)(=O)c2nc(S(C)(=O)=O)sc2N2CCC3(CC2)OCCO3)cc1	–	?	–	–	?
COc1cc(-c2nnc(SCCOc3ccc(Cl)cc3)o2)cc(OC)c1OC	·	·	·	?	8.2µM
CCn1c(CNC(=O)Cc2ccc(OC)cc2)nnc1SCCOc1ccccc1	–	?	–	?	16µM
CCCCC(C)Sc1nc2c([nH]1)c(=S)n(C)c(=O)n2C (stereo unspecified)	–	-99	?	3.7µM	5.2µM
Nc1c(-c2ccccc2)cnn1C1CCS(=O)(=O)C1 (stereo unspecified)	–	–	–	–	–
CCC(CC)C(=O)c1c[nH]c(C(=O)N2CCN(c3ccc(OC)cc3)CC2)c1	–	–	–	–	–
CC(C)Cn1nc(NC(=O)C2CCCO2)c2cc3ccccc3nc21 (stereo unspecified)	–	–	–	?	?
Cc1cccc(-n2ncc(C(=O)NC3CCCC3)c2C2CCN(C(=O)OC(C)(C)C)CC2)c1	–	–	–	?	?
COc1ccc(-c2ccc(CCC(=O)O)n2-c2cc(OC)ccc2OC)cc1	23µM	–	?	?	?
O=C(c1ccc[nH]1)N1O[C@@H]2C=C[C@H]1C2	–	–	–	–	–
CC1=C(CC(=O)c2ccccc2)C(=O)c2ccccc2C1=O	?	–	?	8.2µM	11.6µM
Cc1nc2cc(NC(=O)[C@@H]3C[C@@H](Sc4ccccn4)CN3Cc3cccc(F)c3)ccc2s1	·	·	·	–[9.04 µM]	–
COc1ccccc1NC(=O)c1cc(S(=O)(=O)NCc2ccccc2)ccc1F	?	–	?	?	?
CCOC(=O)C1(Cc2cccc(OC)c2)CCN(Cc2cnc(N)nc2)CC1	–	–	–	–	–
Cc1ccc(C(N)=Nc2ccccc2)cc1	–	–	–	–	–
CCS(=O)(=O)Nc1cc(C(=O)N2CCC[C@H]2CO)c2c(c1)nc(-c1ccccc1)n2C	·	·	·	–[9.04 µM]	–
O=C1/C(=N\S(=O)(=O)c2cccs2)C([n+]2ccccc2)=C([O-])c2ccccc21	?	-63	–	2.3µM	2.3µM
O=c1c2ccccc2nc(SCc2nnc(-c3ccccc3)o2)n1-c1ccc(F)cc1F	–	–	–	?	?
COC(=O)C1C/C(=N/NS(=O)(=O)c2ccc(C)cc2)CS1 (stereo unspecified)	–	–	–	–	–
CCC1CN(CCNC(=O)c2cccc3nccnc23)Cc2cc(OC)ccc2O1 (stereo unspecified)	·	·	·	–[9.04 µM]	?
CCc1nc2ccc(C(=O)Nc3cccc(NS(C)(=O)=O)c3)cn2c1N(CCC(C)C)CCN(C)C	?	?	?	16µM	18µM
COC(=O)c1ccc(-n2nnc(-c3nc(-c4ccccc4Cl)no3)c2C)cc1	·	·	·	–	–
C[n+]1ccc(/C=C/c2ccccc2O)c2ccccc21	–	-56.3	?	?	?
COc1ccc2c(c1)c1nc3ccccc3nc1n2CCn1c(=O)oc2ccccc21	–	–	–	?	?
Cc1ccc(NS(=O)(=O)c2cc([N+](=O)[O-])ccc2N/N=C/c2sc(N3CCOCC3)nc2-c2ccccc2)c(C)c1	–	–	–	21µM	18µM
SMILES	HT1080-NT tox	IL1B secr inh	HT1080 IDH1KD tx	TDP1 cell CPT	TDP1 cell noCPT
CC(C)c1ccc(S(=O)(=O)N2CCC(C(=O)N3CCN(c4cccc(Cl)c4)CC3)CC2)cc1	–	–	–	25.9µM	?
COc1cc(/C=C/c2nc3ccccc3c(=O)[nH]2)ccc1OC(F)F	–	?	–	–	–
CCC(c1ccc(O)c(O)c1)C(CC)c1ccc(O)c(O)c1 (stereo unspecified)	23.1µM	-98.8	20.6µM	2.91µM	1.84µM
CCN(CC)c1ncnc2c1cnn2Cc1ccc(Cl)cc1	–	?	–	21µM	?
COc1cc(OC)nc(-n2ncc(Br)c(Br)c2=O)n1	1.6µM	-96	1.6µM	0.65µM	0.82µM
CC(C)NC(=O)c1ccc2sc([C@@H]3O[C@H](CO)[C@H](O)[C@H](O)[C@H]3O)nc2c1	–	–	–	–	–
